Screening results as filed in PubChem.
Cruzain noTriton: inhibitors of Trypanosoma cruzi cruzain without detergent | AID 1476 | 200,000 compounds, 2.3% hits | purified cruzain, Z-FR-AMC fluorescence, no detergent | Potency, µM, without a hit: max response, negative = inhibition, most hits filed as inhibitors;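 further: plate controls were enzyme without inhibitor for no effect and buffer without enzyme for full effect; nearly all actives have a fitted effect of over 40% in size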
Target sequence (P25779 123-467 limits assumed): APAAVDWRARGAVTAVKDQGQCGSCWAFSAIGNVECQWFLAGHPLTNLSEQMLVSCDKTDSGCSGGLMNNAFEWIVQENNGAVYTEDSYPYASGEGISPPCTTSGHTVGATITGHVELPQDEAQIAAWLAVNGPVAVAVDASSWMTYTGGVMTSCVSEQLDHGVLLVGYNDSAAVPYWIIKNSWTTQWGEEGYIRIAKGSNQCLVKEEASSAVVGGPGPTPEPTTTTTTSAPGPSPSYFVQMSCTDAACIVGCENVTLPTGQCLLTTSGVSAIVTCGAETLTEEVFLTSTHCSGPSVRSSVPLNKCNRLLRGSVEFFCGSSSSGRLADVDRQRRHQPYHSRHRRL
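Purified cruzain at 1.5 nM, pre-incubated 15 min with compound at room temperature in 100 mM sodium acetate pH 5.5, 5 mM DTT, 0.00005% Triton X-100. Reaction started with 2 uM Z-FR-AMC; AMC fluorescence increase over 60 s gives rate.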
Cruzain inh Det: cruzain (T. cruzi) inhibition with detergent; AID 1478; Potency, µM, without a hit: max response, negative = inhibition, actives largely listed as inhibitors; 200,000 compounds, 0.43% hits; purified cruzain, Z-FR-AMC fluorescence, 0.01% Triton;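 further: plate controls were neutral wells for no effect and buffer without enzyme for full effect; nearly all actives have a fitted effect of over 40% in size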
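Compounds were screened in titration against cruzain (1.5 nM) with 0.01% Triton X-100 to counter colloidal aggregation. Activity was the AMC fluorescence increase over 60 s after adding 2 uM Z-FR-AMC at pH 5.5.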
Giardia FBPA inh-1: Giardia lamblia aldolase inhibition | 290,000 compounds, 0.71% hits | purified Giardia FBPA | A8B2U2 | Potency, µM (series often up to 59.6 µM), for the others: at the top dose activity, negative = inhibition, hits mostly inhibitors; further: nearly all actives have a fitted effect of over 55% in size
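Giardia FBPA (40 nM reagent) was preincubated 10 min at RT with compound (up to 57.5 uM final), then substrate plus GAPDH/TPI/NAD/arsenate coupling system with diaphorase/resazurin was added; resorufin fluorescence (525/598 nm) was read after 20 min.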
Giardia growth: Giardia lamblia growth inhibition; Giardia lamblia trophozoite growth inhibition; Potency, µM (highest dose often 57.5 µM), without a hit: at the highest dose activity change, negative = inhibition, actives largely listed as inhibitors; AID 2785; 1,500 compounds, 5% hits; shares compounds with Giardia FBPA inh-1;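 further: trophozoites exposed to compound for 48 h at 37 °C; nearly all actives have a fitted effect of over 70% in size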
Mammalian tox: toxic to mammalian cells in Giardia aldolase counter-screen; shares compounds with Giardia FBPA inh-1; mammalian cell viability counter-screen, qHTS; Potency, µM (top dose mostly 57.5 µM), for inactives: at the top dose viability change, negative = toxicity, hits mostly inhibitors; 1,500 compounds, 4% hits;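 further: Chinese hamster ovary cells used as mammalian cytotoxicity surrogate; viability measured as cellular ATP by luminescence; compound exposure lasted 48 h before reading; nearly all actives have a fitted effect of over 60% in size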
Giardia FBPA inh-2: confirmation of Giardia fructose-bisphosphate aldolase inhibitors; purified Giardia aldolase enzyme activity, qHTS; AID 2787; 1,500 compounds, 5% hits; Potency, µM (doses to about 57.5 µM), inactives show at the top dose activity change, negative = inhibition, hits mostly inhibitors; shares compounds with Giardia FBPA inh-1; further: nearly all actives have a fitted effect of over 45% in size
Rabbit aldolase: blocks rabbit muscle aldolase in Giardia aldolase selectivity test; 1,500 compounds, 4% hits; Potency, µM (top dose mostly 57.5 µM), without a hit: at the highest dose activity, negative = inhibition, usual class: inhibitors; Rabbit muscle FBPA enzyme inhibition, selectivity counter-screen; shares compounds with Giardia FBPA inh-1; AID 2794; further: nearly all actives have a fitted effect of over 60% in size
Target sequence (P00883 whole entry, looked up): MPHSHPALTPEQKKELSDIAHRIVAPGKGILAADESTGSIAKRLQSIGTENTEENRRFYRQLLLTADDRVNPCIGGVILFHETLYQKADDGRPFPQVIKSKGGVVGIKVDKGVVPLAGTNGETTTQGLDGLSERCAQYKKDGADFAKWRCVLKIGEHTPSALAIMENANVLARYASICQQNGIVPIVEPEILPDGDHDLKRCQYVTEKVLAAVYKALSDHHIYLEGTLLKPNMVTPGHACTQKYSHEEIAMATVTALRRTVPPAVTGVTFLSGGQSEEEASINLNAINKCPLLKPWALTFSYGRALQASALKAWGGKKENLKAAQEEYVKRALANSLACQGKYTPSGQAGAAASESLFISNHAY
GAPDH coupling: counter-screen for Giardia aldolase inhibitors: GAPDH coupling enzyme; 1,500 compounds, 6% hits; shares compounds with Giardia FBPA inh-1; GAPDH coupling enzyme counterscreen, biochemical, qHTS; AID 2795; Potency, µM (series often up to 57.5 µM), without a hit: top-dose activity change, negative = inhibition, most hits filed as inhibitors; further: nearly all actives have a fitted effect of over 55% in size
Active calls of the source: *; [ ] = remark or other dose. Only a selection was taken, and hits are over-represented in it overall. The call rests on the fitted dose curve; in most records, active means well fitted curve in the direction sought with a large enough effect; inconclusive means small, poorly fitted or top-dose-only effect, or another doubt; inactive means no such curve, though single readings can be large; an effect the other way counts as inactive or inconclusive. Unless noted, on the % scale 0 is the no-effect control and ±100 the full control effect; potency means the concentration at half of the fitted maximal effect.

For O=C(O)c1cc(-c2cc(C(=O)O)c3ccccc3n2)nc2ccccc12 the results were Giardia FBPA inh-1 2.51µM*, Giardia growth -12.6%[38.3 µM], Mammalian tox -10.9%, Giardia FBPA inh-2 -1.8%, Rabbit aldolase 3.7% and GAPDH coupling -5.8%.
For C[C@H]1CCCC2(CC[N+](C)(CCC[N+](C)(C)C)CC2)C1 (stereo partly drawn) the results were Cruzain noTriton 2.4% and Cruzain inh Det 6.1%.
Screening CCCOCCN(C(=O)CCl)c1c(CC)cccc1CC returned Giardia FBPA inh-1 1.0%.
Screening NS(=O)(=O)c1ccc(NC(=S)NC(=O)c2cccs2)cc1 returned Giardia FBPA inh-1 17.7µM*, Giardia growth inconclusive, Mammalian tox 6.7%, Giardia FBPA inh-2 7.1%, Rabbit aldolase 5.0% and GAPDH coupling 4.3%.
CCN(C(=O)c1cccn(Cc2cccc(Cl)c2)c1=O)c1ccccc1 was read as Cruzain noTriton 3.5% and Cruzain inh Det -0.9%.
c1ccc(C2Oc3ccccc3C3CC(c4cccs4)=NN32)cc1 (stereo not drawn) was read as Cruzain noTriton -3.3%, Cruzain inh Det -13.2% and Giardia FBPA inh-1 -24.8%.
O=C(NCc1ccccc1)c1ccc(S(=O)(=O)N2CCCc3ccccc32)cc1 was read as Cruzain noTriton -6.5%, Cruzain inh Det 2.0% and Giardia FBPA inh-1 -2.8%.
C[C@H](NC(=O)c1ccccc1)C(=O)Nc1nc(-c2ccccn2)cs1 was read as Giardia FBPA inh-1 5.61µM*, Giardia growth inconclusive, Mammalian tox -13.6%, Giardia FBPA inh-2 0.8%, Rabbit aldolase -3.0% and GAPDH coupling -2.9%.
`CCOc1ccc(C(=O)CCC(=O)O)cc1` gave Cruzain noTriton -1.9%, Cruzain inh Det 1.6% and Giardia FBPA inh-1 -1.9%.
CC1=C(C#N)c2nc(N)c(C#N)c(C)c2/C1=C\c1ccc(OCC(=O)O)c(Cl)c1 was read as Giardia FBPA inh-1 19.9µM*, Giardia growth inconclusive, Mammalian tox -2.9%, Giardia FBPA inh-2 -16.7%, Rabbit aldolase -12.3% and GAPDH coupling -5.7%.
For CN1CC[C@@]2(C)c3cc(O)ccc3N(C)C2O1 (stereo partly drawn) the results were Giardia FBPA inh-1 0.629µM*, Giardia growth inconclusive, Mammalian tox -21.5%, Giardia FBPA inh-2 2.51µM*, Rabbit aldolase 3.55µM* and GAPDH coupling 4.47µM*.
Screening S=c1[nH]nc(-c2ccccn2)n1/N=C/c1ccc(-c2ccccc2Br)o1 returned Giardia FBPA inh-1 5.7%.
For COc1cc(-c2nc(S(=O)(=O)c3ccc(C)cc3)c(N3CCOCC3)o2)cc(OC)c1OC the results were Cruzain noTriton inconclusive, Cruzain inh Det -1.9%, Giardia FBPA inh-1 35.5µM*, Giardia growth inconclusive, Mammalian tox -21.8%, Giardia FBPA inh-2 2.5%, Rabbit aldolase 9.7% and GAPDH coupling 6.3%.
`Cc1csc(N/N=C/c2ccccn2)n1` gave Giardia FBPA inh-1 15.8µM*, Giardia growth -6.5%[10.4 µM], Mammalian tox 25.1µM*, Giardia FBPA inh-2 -3.4%, Rabbit aldolase -0.7% and GAPDH coupling -10.5%.
COCCN(CCOC)S(=O)(=O)c1ccc(C(=O)Nc2nc(-c3ccccc3)c(C(=O)c3ccccc3)s2)cc1 was read as Cruzain noTriton inconclusive, Cruzain inh Det -0.5% and Giardia FBPA inh-1 2.5%.
`CC(C)[C@H](NC(=O)OC(C)(C)C)[C@@H](O)CC(=O)C(C)(C)C` gave Giardia FBPA inh-1 0.0%[12.9 µM].
COc1ccc(NC(=O)c2ccco2)cc1NC(=O)c1ccco1 was read as Cruzain noTriton 2.6%, Cruzain inh Det 1.5% and Giardia FBPA inh-1 4.6%.
Screening COc1cc(-c2nnc(NC(=O)c3ccc(S(=O)(=O)N4CCOCC4)cc3)o2)cc(OC)c1OC returned Giardia FBPA inh-1 -4.7%.
Cc1nn(-c2ccccc2)c(C)c1/C=N/Nc1nc2ccccc2[nH]1 was read as Cruzain noTriton 25.1µM*, Cruzain inh Det inconclusive, Giardia FBPA inh-1 19.9µM*, Giardia growth 14.1µM*, Mammalian tox 25.1µM*, Giardia FBPA inh-2 8.4%, Rabbit aldolase 0.1% and GAPDH coupling -15.6%.
OC(CN1CCCC(C(F)(F)F)C1)c1ccccc1 (stereo not drawn) was read as Giardia FBPA inh-1 4.2%.
CCNC(=S)NS(=O)(=O)c1ccccc1 was read as Cruzain noTriton 9.7%, Cruzain inh Det -4.9%, Giardia FBPA inh-1 7.92µM*, Giardia growth -16.4%, Mammalian tox 12.1%, Giardia FBPA inh-2 0.5%, Rabbit aldolase 9.9% and GAPDH coupling 14.1%.
Screening CN(Cc1ccco1)c1cc(-c2ccoc2)ncn1 returned Cruzain noTriton 1.7%, Cruzain inh Det -1.5% and Giardia FBPA inh-1 inconclusive.
For CC(C)(C)OC(=O)NC(NC(=O)OCC1c2ccccc2-c2ccccc21)C(=O)O (stereo not drawn) the results were Giardia FBPA inh-1 -25.3%.
For OC[C@@H]1OC(O)[C@H](O)[C@H](O)[C@H]1O (stereo partly drawn) the results were Giardia FBPA inh-1 5.9%.
Screening N#CC1=C(S)N(c2ccccc2)C(c2cccs2)NC1=O (stereo not drawn) returned Cruzain noTriton -11.3%, Cruzain inh Det -2.4%, Giardia FBPA inh-1 6.31µM*, Giardia growth -16.9%, Mammalian tox -5.2%, Giardia FBPA inh-2 5.0%, Rabbit aldolase 3.9% and GAPDH coupling 5.6%.
For NC(=O)c1ncn(C2OC(CO)C(O)C2O)n1 (stereo not drawn) the results were Cruzain noTriton -6.2%, Cruzain inh Det 3.5% and Giardia FBPA inh-1 0.1%.
`CC(C)c1nn2c(=O)cc(COC(=O)c3cccc(NC(=O)c4ccccc4F)c3)nc2s1` gave Cruzain noTriton 1.9% and Cruzain inh Det 0.4%.
For CCn1c(O)c(C=NCc2ccccc2)c(=O)[nH]c1=S the results were Giardia FBPA inh-1 1.5%.
CCc1ccc(OC(C)C(=O)N2CCC(c3nc4ccccc4s3)CC2)cc1 (stereo not drawn) was read as Cruzain noTriton inconclusive and Cruzain inh Det -13.2%.
CC(C)N1CCc2c(sc(NC(=O)Cc3ccccc3)c2C(N)=O)C1 was read as Giardia FBPA inh-1 12.6µM*, Giardia growth inconclusive, Mammalian tox 10.6%, Giardia FBPA inh-2 9.0%, Rabbit aldolase 8.4% and GAPDH coupling 9.5%.
Screening CC1CCN(S(=O)(=O)c2cn(CC(=O)Nc3ccc(F)c(Cl)c3)c(=O)c3ccccc23)CC1 returned Cruzain noTriton -9.6% and Cruzain inh Det -7.4%.
CCc1ccccc1NC(=O)N1CC(CC)Oc2ccc(Cl)cc21 (stereo not drawn) was read as Cruzain noTriton -3.0% and Cruzain inh Det -7.6%.
